The record followed here is PubChem BioAssay (NCI).

The structures appear in SMILES notation. “And” between values parts separate entries of the source, which are not always exact repeats. Equal values may be shown once. About 83,000 compounds went through this panel and 20% of them were active in at least one assay; those are over-represented in the sample as a whole.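 Results are percent growth after 48 hours of single-concentration exposure. 100 means growth as in untreated cells, lower positive values show inhibition; negative values down to -100 show cell death.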 The source made the active and inactive calls. How the source made its calls: active means growth percent below 10; inactive means the rest.

The subject of one assay is SF-295 CNS. In words: NCI-60 one-dose screen, 48 h (100 = growth as untreated, 0 = no growth, -100 = all killed). To be noted: 10 µM unless noted.
Turning to `COc1ccc(/C(C#N)=C/c2ccccn2)cc1`, the growth was 102% (inactive) and 134% (inactive).

For the molecule `O=C1OC2(c3ccccc31)c1ccc(O)c(O)c1Oc1c2ccc(O)c1O`, the growth is 110% (inactive) and 130% (inactive).

As for `CC(=O)Nc1cccc2c1CCCC2`, the growth is 94.9% (inactive) and 100% (inactive).

As to `CN(C)c1ccc2nc3ccc(N)cc3[n+](-c3ccccc3)c2c1`, the growth was 29% (inactive) and -39.8% (active).

In the case of `CCN(CC)CCOc1ccc(/C=N/Nc2nc3c([nH]2)c(=O)n(C)c(=O)n3C)cc1`, the growth is 113% (inactive) and 98.7% (inactive).

With `O=C1CCN(Cc2ccccc2)C(=S)N1`, the growth is 118% (inactive) and 133% (inactive).

Regarding `CC(C)Cc1ccc(C(C)C(=O)NCc2ccc(Cn3c(=O)sn(CCCI)c3=O)cc2)cc1` (configuration not stated), the growth was 96.1% (inactive) and 35.9% (inactive).

In the case of `CCc1c(CC(=O)O)c2cc(C)ccc2n1Cc1ccc(Cl)cc1`, the growth was 91.6% (inactive) and 84.9% (inactive).

On to `CNC(=O)c1ccc(C)c(-n2c(C)cc(OCc3ccc(F)cc3F)c(Br)c2=O)c1`, for which the growth was 68.9% (inactive) and 78.3% (inactive).

Take `O=[N+]([O-])c1ccc(-n2[nH]nnc2=S)cc1`: the growth is 95.2% (inactive).

For the molecule `COC(=O)/C=C/c1cc(O)c2c(c1)C(C(=O)OC)C(c1ccc(O)c(O)c1)O2` (configuration not stated), the growth is 19.2% (inactive) and 22.4% (inactive).

As to `COC(=O)c1nc(N)nc(C(=O)OC)c1C(=O)c1ccc(OC)cc1`, the growth was 108% (inactive) and 102% (inactive).

Take `COc1cc2c(c(OC)c1OC)-c1ccc(OC)c(=O)cc1[C@@H](NC(C)=O)CC2`: the growth is 2.25% (active) and 12.5% (inactive) and 7.89% (active).

`CN1CCN(c2ccc3nc(-c4c(N)c5c(F)cccc5[nH]c4=O)[nH]c3c2)CC1`: the growth was 56.6% (inactive) and 71.6% (inactive).

As for `NC(=S)NN=C1CCC(C2CCCCC2)CC1` (configuration not stated), the growth was 93% (inactive) and 87.7% (inactive).

Turning to `c1ccc2cc(C[n+]3ccn(Cc4ccc5ccccc5n4)c3)ccc2c1`, the growth is 19.7% (inactive) and 60% (inactive).

`CN(C)CCC(=O)c1ccc(Cl)cc1`: the growth was 117% (inactive) and 126% (inactive).

`Fc1ccccc1Nc1n[nH]c(=S)s1`: the growth was 126% (inactive).

Turning to `CCOc1ccc2cc(-c3nn(CC4CCN(C)CC4)c4ncnc(N)c34)ccc2c1`, the growth was 96.9% (inactive) and 50.4% (inactive).

Regarding `CC[N+](CC)(CC(=O)Nc1c(C)cccc1C)Cc1ccccc1`, the growth was 104% (inactive) and 101% (inactive).

Consider `CC1=CCC2CC1C2(C)C` (configuration not stated), for which the growth was 94.2% (inactive) and 106% (inactive).

Regarding `CC1(C)[C@@H](OC(=O)CCC(=O)O)CC[C@]2(C)[C@H]3C(=O)C=C4[C@@H]5C[C@@](C)(C(=O)O)CC[C@]5(C)CC[C@@]4(C)[C@]3(C)CC[C@@H]12`, the growth was 106% (inactive) and -51.1% (active).

As for `CCC(O)c1ccccc1` (configuration not stated), the growth is 95% (inactive) and 115% (inactive).

Turning to `CN(Cc1ccccc1)Cc1ccccc1`, the growth is 112% (inactive).

For the molecule `COc1ccc(-c2ncnc3c2ncn3C/C=C/CCl)cc1`, the growth was 109% (inactive) and 92.6% (inactive).

As for `NS(=O)(=O)c1cc2c(cc1Cl)NC(C(Cl)Cl)NS2(=O)=O` (configuration not stated), the growth is 118% (inactive) and 111% (inactive).

As to `O=Nc1ccc(O)cc1`, the growth is 99.5% (inactive) and 105% (inactive).

On to `COc1ccc2c(=O)cc(-c3ccccc3)[nH]c2c1`, for which the growth is -8.08% (active) and 2.52% (active).

For `O=CC(O)C(O)C(O)CO` (configuration not stated), the growth was 121% (inactive).

Take `CN(C)c1ccc(/C=C(\C#N)c2ccccc2)cc1`: the growth is -18.9% (active) and 23.5% (inactive) and 17% (inactive).

With `OCCN1CCN(CCO)CC1`, the growth is 94.9% (inactive) and 82.6% (inactive) and 110% (inactive).

In the case of `CC1=C[C@H]2c3c(c(O)c(O)c4oc5cc(O)cc(O)c5c(=O)c34)[C@H](c3cc(O)c(O)c4oc5cc(O)cc(O)c5c(=O)c34)[C@H]2C(C)(C)C1`, the growth was -47.5% (active) and -27.1% (active).

For the molecule `CCOc1ccc2c(S(=O)(=O)O)cccc2c1[N+](=O)[O-]`, the growth was 104% (inactive) and 107% (inactive).

For the molecule `Nc1ccccc1Nc1ccccc1`, the growth is 98.4% (inactive).

For the molecule `Oc1ccccc1C=NCC1CCC(CN=Cc2ccccc2O)CC1` (configuration not stated), the growth was 71.6% (inactive).

Consider `Clc1ccc(NC(Nc2ccc(Cl)cc2)C(Cl)(Cl)Cl)cc1`, for which the growth is 90.3% (inactive) and 97% (inactive).

The subject of another assay is SF-539 CNS. Described as above. To be noted: 10 µM unless noted.
With `COc1ccc(/C(C#N)=C/c2ccccn2)cc1`, the growth is 108% (inactive) and 106% (inactive).

Regarding `O=C1OC2(c3ccccc31)c1ccc(O)c(O)c1Oc1c2ccc(O)c1O`, the growth is 108% (inactive) and 125% (inactive).

Regarding `CC(=O)Nc1cccc2c1CCCC2`, the growth was 107% (inactive) and 97.8% (inactive).

`CN(C)c1ccc2nc3ccc(N)cc3[n+](-c3ccccc3)c2c1`: the growth is 19.8% (inactive) and -29.8% (active).

As to `CCN(CC)CCOc1ccc(/C=N/Nc2nc3c([nH]2)c(=O)n(C)c(=O)n3C)cc1`, the growth is 97.2% (inactive) and 95.5% (inactive).

As for `O=C1CCN(Cc2ccccc2)C(=S)N1`, the growth is 111% (inactive) and 98.6% (inactive).

As for `CC(C)Cc1ccc(C(C)C(=O)NCc2ccc(Cn3c(=O)sn(CCCI)c3=O)cc2)cc1` (configuration not stated), the growth is 88.7% (inactive) and -96.6% (active).

As for `CCc1c(CC(=O)O)c2cc(C)ccc2n1Cc1ccc(Cl)cc1`, the growth was 97.4% (inactive) and 90.2% (inactive).

On to `CNC(=O)c1ccc(C)c(-n2c(C)cc(OCc3ccc(F)cc3F)c(Br)c2=O)c1`, for which the growth was 89.5% (inactive) and 88.2% (inactive).

Regarding `O=[N+]([O-])c1ccc(-n2[nH]nnc2=S)cc1`, the growth is 104% (inactive).

For `COC(=O)/C=C/c1cc(O)c2c(c1)C(C(=O)OC)C(c1ccc(O)c(O)c1)O2` (configuration not stated), the growth was 5.8% (active) and 3.46% (active).

Take `COC(=O)c1nc(N)nc(C(=O)OC)c1C(=O)c1ccc(OC)cc1`: the growth is 97.4% (inactive) and 59.8% (inactive).

With `COc1cc2c(c(OC)c1OC)-c1ccc(OC)c(=O)cc1[C@@H](NC(C)=O)CC2`, the growth was -9.65% (active) and -24.7% (active) and -10.6% (active).

With `CN1CCN(c2ccc3nc(-c4c(N)c5c(F)cccc5[nH]c4=O)[nH]c3c2)CC1`, the growth was 6.28% (active) and 11.5% (inactive).

For `NC(=S)NN=C1CCC(C2CCCCC2)CC1` (configuration not stated), the growth was 97.1% (inactive) and 82.8% (inactive).

Consider `c1ccc2cc(C[n+]3ccn(Cc4ccc5ccccc5n4)c3)ccc2c1`, for which the growth is 13.8% (inactive) and 29.3% (inactive).

For the molecule `CN(C)CCC(=O)c1ccc(Cl)cc1`, the growth was 106% (inactive).

Consider `Fc1ccccc1Nc1n[nH]c(=S)s1`, for which the growth was 105% (inactive).

Regarding `CCOc1ccc2cc(-c3nn(CC4CCN(C)CC4)c4ncnc(N)c34)ccc2c1`, the growth is 84.4% (inactive) and 16.7% (inactive).

On to `CC[N+](CC)(CC(=O)Nc1c(C)cccc1C)Cc1ccccc1`, for which the growth is 111% (inactive) and 102% (inactive).

In the case of `CC1=CCC2CC1C2(C)C` (configuration not stated), the growth was 102% (inactive).

For the molecule `CC1(C)[C@@H](OC(=O)CCC(=O)O)CC[C@]2(C)[C@H]3C(=O)C=C4[C@@H]5C[C@@](C)(C(=O)O)CC[C@]5(C)CC[C@@]4(C)[C@]3(C)CC[C@@H]12`, the growth was 99.9% (inactive) and -73% (active).

In the case of `CCC(O)c1ccccc1` (configuration not stated), the growth is 89.2% (inactive) and 105% (inactive).

Regarding `CN(Cc1ccccc1)Cc1ccccc1`, the growth was 99.2% (inactive).

Regarding `COc1ccc(-c2ncnc3c2ncn3C/C=C/CCl)cc1`, the growth is 75.9% (inactive) and 98.9% (inactive).

On to `NS(=O)(=O)c1cc2c(cc1Cl)NC(C(Cl)Cl)NS2(=O)=O` (configuration not stated), for which the growth was 104% (inactive).

In the case of `O=Nc1ccc(O)cc1`, the growth was 90.2% (inactive) and 91.5% (inactive).

Consider `COc1ccc2c(=O)cc(-c3ccccc3)[nH]c2c1`, for which the growth was -5.99% (active) and -23.9% (active).

For the molecule `O=CC(O)C(O)C(O)CO` (configuration not stated), the growth was 88.1% (inactive) and 111% (inactive).

Turning to `CN(C)c1ccc(/C=C(\C#N)c2ccccc2)cc1`, the growth was -2.9% (active) and -3.11% (active) and -13.1% (active).

With `OCCN1CCN(CCO)CC1`, the growth was 105% (inactive) and 91.1% (inactive) and 106% (inactive).

Take `CC1=C[C@H]2c3c(c(O)c(O)c4oc5cc(O)cc(O)c5c(=O)c34)[C@H](c3cc(O)c(O)c4oc5cc(O)cc(O)c5c(=O)c34)[C@H]2C(C)(C)C1`: the growth was -33.5% (active) and -26.5% (active).

With `CCOc1ccc2c(S(=O)(=O)O)cccc2c1[N+](=O)[O-]`, the growth is 102% (inactive) and 107% (inactive).

Take `Nc1ccccc1Nc1ccccc1`: the growth is 94.8% (inactive) and 78.5% (inactive).

With `Oc1ccccc1C=NCC1CCC(CN=Cc2ccccc2O)CC1` (configuration not stated), the growth was 100% (inactive).

For `Clc1ccc(NC(Nc2ccc(Cl)cc2)C(Cl)(Cl)Cl)cc1`, the growth was 110% (inactive) and 100% (inactive).
